Measured values as given in the supplement of paper PMC10720658.
± gives the standard deviation of the averaged measurements.

system: AEK1 (Tb927.3.2440); test: percent reduction in TR-FRET probe signal relative to DMSO control; higher = stronger displacement of ATP-site probe (binding); conditions: 1 µM; incubation time 1 h

Row | SMILES | percent reduction in TR-FRET probe signal
1 | Cc1cc(Nc2cc(CN3CCOCC3)c3nc(C)c(Cc4ccc(Cl)cc4F)n3n2)n[nH]1 | 49 ± 10%
2 | C[C@@H](Oc1cc(-c2cnn(C3CCNCC3)c2)cnc1N)c1c(Cl)ccc(F)c1Cl | 35.4 ± 13%
3 | Cc1c(NC(=O)c2ccc(C(C)(C)C)cc2)cccc1-c1cn(C)c(=O)c(Nc2ccc(C(=O)N3CCOCC3)cc2)n1 | -8 ± 7.8%
4 | Nc1nc(Nc2ccc(S(N)(=O)=O)cc2)nn1C(=O)c1c(F)cccc1F | 27.8 ± 16%
5 | C=CC(=O)Nc1ccc2ncnc(Nc3cccc(Br)c3)c2c1 | 12 ± 5.5%
6 | O=C(Nc1ccc(-c2ccnc(Nc3ccc(N4CCOCC4)cc3)n2)cc1)[C@@H]1CCCN1 | 6.52 ± 10%
7 | NC1(Cc2ccc(Cl)cc2)CCN(c2ncnc3[nH]ccc23)CC1 | 2.05 ± 3.4%
8 | CC(=O)Nc1cccc(-n2c(=O)n(C3CC3)c(=O)c3c(Nc4ccc(I)cc4F)n(C)c(=O)c(C)c32)c1 | 4.31 ± 12%
9 | CCNc1nc(Nc2cc(F)c(C(=O)N3CCOCC3)cc2OC)ncc1C(F)(F)F | 11.9 ± 11%
10 | Cc1cc(O)c2c(c1)C(=O)c1cccc(O)c1C2=O [Chrysophanic Acid] | 6.22 ± 14%
11 | Cc1[nH]c(/C=C2\C(=O)Nc3ccc(S(=O)(=O)Cc4c(Cl)cccc4Cl)cc32)c(C)c1C(=O)N1CCC[C@@H]1CN1CCCC1 | -5.64 ± 15%
12 | CC1(COc2ccc3c(c2)ncn3-c2ccc3cccc(N4CCC(N)CC4)c3n2)COC1 | 18.8 ± 11%
13 | CS(=O)(=O)CCNCc1ccc(-c2ccc3ncnc(Nc4ccc(OCc5cccc(F)c5)c(Cl)c4)c3c2)o1.Cc1ccc(S(=O)(=O)O)cc1.Cc1ccc(S(=O)(=O)O)cc1 | 19.5 ± 21%
14 | C[C@@H]1CN(CC(=O)Nc2ccc3c(c2)Cc2cccc(-c4cc(=O)cc(N5CCOCC5)o4)c2S3)C[C@H](C)O1 | -2.9 ± 6.6%
15 | C[C@@H]1COCCN1c1cc(C2(S(C)(=N)=O)CC2)nc(-c2ccnc3[nH]ccc23)n1 (some centres undefined) | 8.44 ± 6%
16 | O=C(Nc1ccc(OC(F)(F)F)cc1)c1sccc1NCc1ccnc2ccccc12 | -8.08 ± 5.7%
17 | Nc1ccc(C(=O)Nc2cccc(-c3nc(N4CCOCC4)c4oc5ncccc5c4n3)c2)cn1 | -7.4 ± 3%

Row | SMILES | percent reduction in TR-FRET probe signal
18 | CC(C)(O)CC(=O)NCCn1ccc2ncnc(Nc3ccc(Oc4cccc(C(F)(F)F)c4)c(Cl)c3)c21 | -2.36 ± 7.6%
19 | O=C(c1ccc(/C=C/c2n[nH]c3ccccc23)cc1)N1CCNCC1 | 51.6 ± 14%
20 | N#Cc1c(Oc2ccc(F)c(NC(=O)Cc3cccc(C(F)(F)F)c3)c2)ccc2nc(NC(=O)C3CC3)sc12 | 1.05 ± 9.1%
21 | O=C1NC(=O)/C(=C/c2ccc(-c3ccc(F)cc3O)o2)S1 | 16 ± 24%
22 | Cc1cnc(Nc2ccc(N3CCN(C)CC3)cc2)nc1Nc1cccc(S(=O)(=O)NC(C)(C)C)c1 | 5.49 ± 1.9%
23 | CN1CCN(c2ccc(C(=O)Nc3n[nH]c4ccc(Cc5cc(F)cc(F)c5)cc34)c(NC3CCOCC3)c2)CC1 [Entrectinib (RXDX-101)] | -3.42 ± 2.4%
24 | COc1ccc(CNC(=O)Nc2ncc([N+](=O)[O-])s2)cc1 | -3.27 ± 4.3%
25 | N#Cc1c(NC(=O)c2cccc3ccccc23)sc2c1CCCC2 [JNK Inhibitor IX] | -3.71 ± 5.5%
26 | CCc1cncnc1N1CCN(Cc2nc3cc(C(F)(F)F)ccc3[nH]2)CC1 | -7.37 ± 13%
27 | O=C1Nc2ccccc2/C1=C1\Nc2ccccc2C1=O [Indirubin] | -2.5 ± 6.6%
28 | CN1CCC(Nc2nc(Nc3ccc(Oc4ccccc4)cc3)c3c(=O)[nH]cc(Br)c3n2)CC1 | 35.3 ± 9.5%
29 | O=C1Nc2ccc(I)cc2/C1=C/c1cc(Br)c(O)c(Br)c1 | 8.22 ± 8.7%
30 | Cc1cnc(NC(=O)Nc2cc(Br)c(C)cc2OC[C@@H]2CNCCO2)cn1 | 9.29 ± 6.3%
31 | Oc1ccc(-c2nc(-c3ccc(F)cc3)c(-c3ccncc3)[nH]2)cc1 | -5.77 ± 4%
32 | CCCCCCCCCCCCCCCc1cccc(O)c1C(=O)O [Anacardic Acid] | 19.2 ± 19%
33 | CN1CCN(C2CCN(C(=O)Nc3cc(Oc4ccc(NC(=O)C5(C(=O)Nc6ccc(F)cc6)CC5)c(F)c4)ccn3)CC2)CC1 [Golvatinib (E7050)] | 0.527 ± 8%
34 | O=C(NCc1ccccc1)c1csc(Nc2ccncn2)n1 [Thiazovivin] | 10.4 ± 11%
